Experimental data published in PubChem BioAssay (EPA / NIEHS).
“And” between values parts separate entries of the source, which are not always exact repeats. Equal values may be shown once. The source made the active and inactive calls. How the source made its calls: active means hit-call score of the fitted dose curve at least 0.9, where 1 is the maximum; inactive means score below 0.9.

Each molecule was assayed on Matrix Metallopeptidase 9 (MMP9), MMP9 (gene 4318) (assay: BSK_KF3CT_MMP9: BioMAP Diversity Plus: KF3CT Assay for Matrix Metallopeptidase 9 (MMP9) Biomarker Activity (AID 2283074)). Details: primary human keratinocytes with fibroblasts; actives raise or lower the signal.
Experimental: BSK_KF3CT is a cell-based, multiplexed-readout assay that uses keratinocytes and foreskin fibroblasts, a human skin primary cell co-culture, with measurements taken at 24 hours after chemical dosing in a 96-well plate.BSK_KF3CT_MMP9 is an assay component measured in the BSK_KF3CT assay. It measures MMP-9 antibody related to regulation of gene expression using ELISA technology.Data from the assay component BSK_KF3CT_MMP9 was analyzed into 1 assay endpoint. This assay endpoint, BSK_KF3CT_MMP9, was analyzed with bidirectional fitting relative to DMSO as the negative control and baseline of activity. Using a type of binding reporter, gain or loss-of-signal activity can be used to understand changes in the signaling as they relate to the gene MMP9. Furthermore, this assay endpoint can be referred to as a primary readout, because this assay has produced multiple assay endpoints where this one serves a signaling function. To generalize the intended target to other relatable targets, this assay endpoint is annotated to the protease intended target family, where the subfamily is matrix metalloproteinase.
The levels of cell surface (or secreted, indicated by the prefix "s") biomarker endpoints were measured by ELISA. Overt cytotoxicity to cells in confluent adherent cultures (all systems other than the BT system) was assessed by measuring total protein levels using sulforhodamine B (SRB) staining in parallel cultures at the time of biomarker measurements, indicated as SRB endpoints. For proliferation assays for adherent cell types, individual cell types are cultured at sub-confluence and relative cell numbers quantified by SRB staining at time points optimized for each system (48 h: 3C and CASM3C systems; 72 h: BT and HDF3CGF systems; 96 h: SAg system). SRB was performed by staining cells with 0.1% SRB after fixation with 10% TCA and reading wells at 560 nm.Viability and proliferation of PBMC (T cells) was quantified by Alamar Blue reduction for the SAg and BT systems. For PBMC viability (referred to as PBMC Cytotoxicity within the assay endpoint names), cells were plated (75,000/well in a 96-well plate) and then chemical samples added for 1 h before addition of activators, SEB and TSST-1 (20 ng/mL final concentration each). Cells were incubated for 90 h. Then, Alamar Blue (20 uL/well) (Invitrogen, Cat DAL1100) was added for 6 h, and the plates were read with a fluorescence microplate reader at 546/580 nm (excitation/emission). For PBMC proliferation, cells were plated and activated as above but incubated for only 16 h prior to addition of Alamar Blue. Plates were read after 6 h.
`CCCCCCCCCCCCCCCCCC[N+](C)(C)Cc1ccccc1` was tested, and the AC50 was 2.75 µM (active). With `O=C1c2ccc(O)c(O)c2C(=O)c2c(O)ccc(O)c21` the outcome was “inactive”. For `CN(CCO)S(=O)(=O)C(F)(F)C(F)(F)C(F)(F)C(F)(F)C(F)(F)C(F)(F)C(F)(F)C(F)(F)F`, the outcome was “inactive”. `CC(C)(C)c1ccc(O)c(O)c1` was tested, and the AC50 was 20 µM (active). `CN(C)CCOC(c1ccccc1)c1ccccc1` was tested, and the outcome was “inactive”. With `Cc1ccc(C(=O)c2ccccc2)cc1` the outcome was “inactive”. `C=CC(C)(CCC=C(C)C)OC(C)=O` (stereo not given) was tested, and the AC50 was 30.4 µM (active). In the case of `CC[N+](CC)(CC)Cc1ccccc1`, the outcome is reported as “inactive”. `Cc1[nH]nc2c1N=C(c1ccccc1Cl)c1cc([N+](=O)[O-])ccc1N2` was tested, and the AC50 was 4.48 µM (active). `CCC(C)c1ccccc1O` (stereo not given) was tested, and the outcome was “inactive”. For `CCCCCCCCCCCC`, the AC50 was 6.78 µM (active) and 7.3 µM (active). In the case of `CCCCc1oc2ccccc2c1C(=O)c1cc(I)c(OCCN(CC)CC)c(I)c1`, the AC50 is reported as 6.54 µM (active). In the case of `CC(=O)Nc1ccc(O)cc1`, the outcome is reported as “inactive”. For `O=C1OC2(c3ccccc31)c1cc(I)c(O)c(I)c1Oc1c2cc(I)c(O)c1I`, the AC50 was 14.9 µM (active). `CCCCC(CC)C(=O)OCCOCCOCCOCCOC(=O)C(CC)CCCC` (stereo not given) was tested, and the outcome was “inactive”. With `CCCCCCCCCCCCCCC` the outcome was “inactive”. With `Clc1ccc(Nc2nnc(Cc3ccncc3)c3ccccc23)cc1` the AC50 was 7.58 µM (active). For `Cc1ccc(N=Nc2c(O)ccc3ccccc23)c(C)c1`, the outcome was “inactive”. For `O=C(CCCN1CCC(O)(c2ccc(Cl)cc2)CC1)c1ccc(F)cc1`, the outcome was “inactive”. In the case of `COc1cc(OC)nc(NC(=O)NS(=O)(=O)Nc2ccccc2C(=O)N(C)C)n1`, the outcome is reported as “inactive”. In the case of `C=COC(=O)C(C)(C)CCCCCC`, the AC50 is reported as 33 µM (active). In the case of `O=C(O)C(F)(F)OC(F)(F)C(F)(F)OC(F)(F)C(F)(F)OC(F)(F)C(F)(F)C(F)(F)C(F)(F)F`, the AC50 is reported as 8.13 µM (active) and 8.24 µM (active). `COC1=CC(=O)C[C@@H](C)[C@]12Oc1c(Cl)c(OC)cc(OC)c1C2=O` was tested, and the AC50 was 0.572 µM (active). With `CCCCC(CC)C(=O)O` (stereo not given) the outcome was “inactive”. For `OCC(CO)(CBr)CBr`, the outcome was “inactive”. With `COCN(COC)c1nc(N(COC)COC)nc(N(COC)COC)n1` the outcome was “inactive”. `Cc1cccc2c1ccc1ccccc12` was tested, and the outcome was “inactive”. `O=C(NCc1ncc(C(F)(F)F)cc1Cl)c1c(Cl)cccc1Cl` was tested, and the outcome was “inactive”. With `CCOC(=O)CN[C@@H](C(=O)N1CC[C@H]1C(=O)NCc1ccc(/C(N)=N/O)cc1)C1CCCCC1` the outcome was “inactive”. `O=C1NS(=O)(=O)c2ccccc21` was tested, and the outcome was “inactive”. For `CCCCCCCCCCCCOS(=O)(=O)O`, the AC50 was 30.9 µM (active). With `CCCCC=O` the outcome was “inactive”. `NC(=NCCCCCCN=C(N)/N=C(\N)Nc1ccc(Cl)cc1)/N=C(\N)Nc1ccc(Cl)cc1` was tested, and the AC50 was 2.67 µM (active). `CC1=NN(c2ccccc2)C(=O)C1` was tested, and the outcome was “inactive”. In the case of `O=C(CC(=O)C(F)(F)C(F)(F)C(F)(F)F)c1cccs1`, the AC50 is reported as 2.38 µM (active) and 4.67 µM (active). In the case of `Oc1c(Cl)cc(Cl)cc1Sc1cc(Cl)cc(Cl)c1O`, the AC50 is reported as 1.88 µM (active) and 2.08 µM (active). `O=P(O)(O)CCC(F)(F)C(F)(F)C(F)(F)C(F)(F)C(F)(F)C(F)(F)C(F)(F)C(F)(F)F` was tested, and the outcome was “inactive”. For `O=C(O)CCC(F)(F)C(F)(F)C(F)(F)C(F)(F)C(F)(F)F`, the outcome was “inactive”. For `CN(C)c1ccc(C(=C2C=CC(=[N+](C)C)C=C2)c2ccccc2)cc1`, the AC50 was 0.0207 µM (active). `C[C@]12CC[C@@H]3c4ccc(O)cc4CC[C@H]3[C@@H]1C[C@@H](O)[C@@H]2O` was tested, and the outcome was “inactive”.
